# PubChem BioAssay (NCATS)
# Records with an inconclusive call do not appear. Unmarked numbers belong to inactive results. The source made the active and inactive calls. Calls follow the shape of the dose curve; as a rule, active = well fitted cell-killing curve with a large enough effect; inconclusive = small, poorly fitted or top-dose-only effect; inactive = flat fitted curve, though single readings scatter.
# Test: Cellular viability qHTS for adrenocortical cancer (ACC) cell line NCI-H295R (AID 1963990); also: nearly all actives have a fitted effect of over 60% in size
# Conditions: CellTiter-Glo ATP luminescence, 48 h; series mostly up to 46.1 µM; activity change, negative = viability loss: at the top concentration
# Text: PI: Naris Nilubol, MD Surgical Oncology Program, National Cancer Institute (NCI) National Institute of Health (NIH), Bethesda, Maryland Adrenocortical cancer (ACC) is a rare malignancy with poor survival outcomes and few treatment options. Currently, mitotane is the only FDA-approved therapy for ACC. Although adjuvant radiation therapy is rarely utilized, it has the potential to improve survival in select cases. Through a quantitative high-throughput drug screen (qHTS), we identified auranofin (AF), a thioredoxin reductase (TXNRD) inhibitor, as a promising candidate drug. This study aims to evaluate whether AF can enhance the efficacy of radiation therapy in the treatment of ACC. Two human ACC cell lines, SW-13 and NCI-H295R, were screened using the National Center for Advancing Translational Sciences (NCATS) Pharmaceutical Collection (NPC) and the Mechanism Interrogation PlatE (MIPE) library (~4,991 compounds). CellTiter-Glo (Cat # G7570, Promega, Madison, WI) was utilized to measure cell viability. Described herein are the results of the corresponding viability assay.
# PROTOCOL TABLE (as described by Inglese J, Shamu CE and Guy RK. 2007) SEQUENCE No. (e.g., 1, 2, 3, etc.); […] (e.g., Cells, Incubation, Reagent, etc.); VALUE; DESCRIPTION. 1; Cells; 5 uL; white, solid-bottom, 1536-well tissue-culture treated plates. 2; Time; overnight culture at 37C with 5% CO2. 3; Compounds and control; 23 nL; Kalypsis pin tool (Wako USA) equipped with a 1536-well pin head to transfer to the assay plates. 4; Time; 48 hours; 37C with 5% CO2. 5; Reagent; 4 uL; CellTiter-Glo luminescent substrate mix. 6; Time; 20 min at room temperature. 7; Detection; Luminescence; ViewLux plate reader NOTES (numbers refer to Sequence numbers above) 1. NCI-H295R cells were harvested from a T175 flask and resuspended in ITS-supplemented DMEM serum-free medium at a concentration of 300 000 cells/mL. Then 5 uL of resuspended cells were dispensed into each well of white, solid-bottom, 1536-well tissue-culture-treated plates using a multidrop combi dispenser. The plates were covered with stainless steel gasket lids. 2-3. The plates were cultured overnight at 37C with 5% CO2. Twenty-three nL of compounds (eight selected concentrations from the NPC / MIPE) or positive control (10 mM stock of bortezomib) in DMSO was transferred to each well of the assay plate using a pin tool (Kalypsys, San Diego, CA, USA). The final concentration of the compounds in the 5 uL assay volume ranged from 0.5 nM to 46 uM. 4-6. After 48 hours of incubation at 37C and 5% CO2, 4 uL of CellTilter-Glo luminescent substrate mix (Promega, Madison, WI, USA) was added to each well. Then the plates were incubated for 20 minutes at room temperature. 7. After incubation, luminescence was measured using a ViewLux plate reader (PerkinElmer, Waltham, MA, USA) with a clear filter was used to measure the number of metabolically competent cells. To determine compound activity in the qHTS assay, the titration-response data for each sample was plotted and modeled by a four-parameter logistic fit yielding IC50 and efficacy (maximal response) values. Raw plate reads for each titration point were normalized relative to positive control ([…], 100% inhibition) and DMSO-only wells (basal, 0%). REFERENCES: Inglese J, Shamu CE and Guy RK, Reporting data from high throughput screening of small molecule libraries, Nature Chemical Biology, 2007, 3(8): 438-441. doi.org/10.1038/nchembio0807-438.
Compound,"activity change, negative = viability loss",Potency
CCCCCCCCCCCC(CC1OC(=O)C1CCCCCC)OC(=O)C(CC(C)C)NC=O (stereo not given),20.2%,
CC#Cc1cncc(-c2ccc3c(c2)[C@@]2(N=C(C)C(N)=N2)C2(CCC(OC)CC2)C3)c1 (stereo not given in full),15.1%,
O=C(CCCCCCC(=O)Nc1ccc([C@H]2O[C@@H](CSc3nc(-c4ccccc4)c(-c4ccccc4)o3)C[C@@H](c3ccc(CO)cc3)O2)cc1)NO,-23.6% [at 9.17 µM],
CSc1ccc(C(=O)/C=C/c2cc(C)c(OC(C)(C)C(=O)O)c(C)c2)cc1,,39.8 µM (active)
CC[C@H](NC(C)C)[C@H](O)c1ccc(O)c2[nH]c(=O)ccc12,-3%,
CC[N+](C)(C)c1cccc(O)c1,8.21%,
CC(=O)O/N=C1/C(c2c(O)[nH]c3cc(Br)ccc23)=Nc2ccccc21,,15.8 µM (active)
C#CCN(C)CCCOc1ccc(Cl)cc1Cl,,18.4 µM (active)
Cc1cc(O)c2c(c1)C(=O)c1cc(O)cc(O)c1C2=O,-13.7%,
C[C@](N)(Cc1ccc(O)c(O)c1)C(=O)O,,inactive
Oc1ccc(/C=C/c2cc(O)cc(O)c2)cc1,,inactive
O=C(CCOCCOCCOCCOCCC(=O)Nc1c(I)cc(I)c(C(=O)O)c1I)Nc1c(I)cc(I)c(C(=O)O)c1I,-6.21%,
O=C(O)CNC(=O)c1nc(Cl)c2ccccc2c1O,2.72%,
C[C@@H]1CC[C@@]2(OC1)O[C@H]1C[C@H]3[C@@H]4CC[C@H]5C[C@@H](O)CC[C@]5(C)[C@H]4CC(=O)[C@]3(C)[C@H]1[C@@H]2C,-14.3% [at 3.81 µM],
CN1CCN(c2cc3c(nn2)Oc2ccccc2N3C)CC1,-23.9% [at 20 µM],
Oc1ccc(C(O)CNCCCCCCNCC(O)c2ccc(O)c(O)c2)cc1O (stereo not given),-3.63%,
NC(N)=NC(=O)Cc1c(Cl)cccc1Cl,-15.1%,
CC1=NN(c2ccc(C(=O)O)cc2)C(=O)/C1=C/c1ccc(-c2cc(C)c(C)cc2[N+](=O)[O-])o1,0.0055%,
C[C@H](CCC(=O)O)[C@H]1CC[C@H]2[C@@H]3[C@@H](O)C[C@@H]4C[C@H](O)CC[C@]4(C)[C@H]3CC[C@]12C,-5.99%,
Fc1ccc(C(c2ccc(F)cc2)N2CCNCC2)cc1,-11.8%,

Compound,"activity change, negative = viability loss",Potency
Cc1ccc(C(=O)OCc2ccc([C@@H](CN)C(=O)Nc3ccc4cnccc4c3)cc2)c(C)c1,,11.3 µM (active)
CCN(CCCCOC(=O)c1ccc(OC)c(OC)c1)C(C)Cc1ccc(OC)cc1 (stereo not given),-14.4%,
Cn1cc(-c2cc(Oc3cc(F)c(NC(=O)C4(C(=O)Nc5ccccc5)CC4)cc3F)ccn2)cn1,,28.2 µM (active)
CC(C)Oc1cc(Nc2nc(N[C@@H](C)c3ccc(F)cn3)ncc2Cl)[nH]n1,-3.33%,
COc1ccc([C@@H]2CC(=O)c3c(O)cc(O[C@@H]4O[C@H](CO[C@@H]5O[C@@H](C)[C@H](O)[C@@H](O)[C@H]5O)[C@@H](O)[C@H](O)[C@H]4O)cc3O2)cc1O,8.89%,
Cc1ncc(CSSCc2cnc(C)c(O)c2CO)c(CO)c1O,-7.04%,
Cn1c(=O)c2c(ncn2C)n(C)c1=O,,inactive
CCN(CC)CCc1nc(-c2ccccc2)no1,-3.49%,
O=C1c2ccccc2S(=O)(=O)N1CCCCN1CCN(c2ncccn2)CC1,0.703%,
CC(N)CCCC(C)(C)O (stereo not given),-20%,
CCCCCCCCCCCCCCCCO,-9.68%,
C[C@](Cc1c[nH]c2ccccc12)(NC(=O)OC1C2CC3CC(C2)CC1C3)C(=O)NC[C@H](NC(=O)CCC(=O)O)c1ccccc1 (stereo not given in full),-1.7%,
Cc1onc(-c2ccccc2)c1C(=O)Cl,-0.756%,
Cc1ccc(S(=O)(=O)OCC(=O)Nc2ccc(C(=O)O)c(O)c2)cc1,-10.4%,
CCc1cccc2c3c([nH]c12)[C@@](CC)(CC(=O)O)OCC3,-10.9%,
O=C1NC(=O)/C(=C\c2ccc(-c3ccc(F)cc3)o2)S1,1.56%,
COc1cc2c(cc1OC)CN(CCc1ccc(NC(=O)c3cccc4c(=O)c5cccc(OC)c5[nH]c34)cc1)CC2,-18.3%,
O=c1oc2c(O)c(O)cc3c(=O)oc4c(O)c(O)cc1c4c23,,inactive
CC(C)CCCC(C)N (stereo not given),1.71%,
CN(C(=O)c1ccc(F)cc1C(F)(F)F)C1CCN(c2nnc(-c3ccnn3C)c3ccccc23)CC1,0.248%,
